Of roughly 7,900 targets only a part is listed; those with a hit were picked by preference. About 0.6% of all pairs of compound and target were hits. Unmarked numbers belong to inactive results.
Experiments:
Assay in all cases: log2 fold change, soluble protein after heating vs DMSO (PISA); higher = thermal stabilisation; K562 cells, 10 uM, 30 min; active = over 0.2 and 3.5 SD of the protein, either way, in both replicates (recomputed)
[1] = compound: CC1=C(C=C(C=C1)NC(=O)C2=CC(=CC=C2)C(C)(C)C#N)NC3=CC4=C(C=C3)N=CN(C4=O)C
Procedure, shortened: (§1)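 K562 cells at 2×10^6 cells/mL were given 10 μM compound for 30 min. Aliquots then went through 3 min of heating across 48°C-58°C, were pooled, and were extracted in PBS with 0.5% NP-40 at 4°C, and the supernatant after 21,000xg for 90 min was quantified by TMTpro 16plex LC-MS/MS with channel sums equalised. Thermal stability relative to control samples, from duplicates, is given as log2 fold change.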

[2] = compound: CC1=CC=C(C=C1)SC2=C3C=C(SC3=CN=C2)C(=O)N
Procedure, shortened: as §1

[3] = compound: CC1=NC(=CC=C1)C2=C(N=C(N2)C(C)(C)C)C3=CC4=NC=CN=C4C=C3
Procedure, shortened: as §1

vemurafenib = compound: CCCS(=O)(=O)Nc1ccc(F)c(C(=O)c2c[nH]c3ncc(-c4ccc(Cl)cc4)cc23)c1F [vemurafenib]
Procedure, shortened: as §1

[4] = compound: CCCS(=O)(=O)Nc1ccc(F)c(C(=O)c2c[nH]c3ncc(Cl)cc23)c1F
Procedure, shortened: as §1

barasertib = compound: CCN(CCCOc1ccc2c(Nc3cc(CC(=O)Nc4cccc(F)c4)[nH]n3)ncnc2c1)CCOP(=O)(O)O [barasertib]
Procedure, shortened: as §1

[5] = compound: CC[C@@H]1C(=O)N(C)c2cnc(Nc3ccc(C(=O)NC4CCN(C)CC4)cc3OC)nc2N1C1CCCC1
Procedure, shortened: as §1

volasertib = compound: CC[C@@H]1C(=O)N(C)c2cnc(Nc3ccc(C(=O)N[C@H]4CC[C@H](N5CCN(CC6CC6)CC5)CC4)cc3OC)nc2N1C(C)C [volasertib]
Procedure, shortened: as §1

[6] = compound: CN(C)CC(=O)Nc1ccc2[nH]c(=O)c3ccccc3c2c1
Procedure, shortened: as §1

rosiglitazone = compound: CN(CCOC1=CC=C(C=C1)C[C@H]2C(=O)NC(=O)S2)C3=CC=CC=N3 (racemic) [rosiglitazone]
Procedure, shortened: as §1

[7] = compound: CN1C2=C(C3=C1C(=O)N(N=C3)CC4=CC(=CC=C4)N)SC(=C2)S(=O)C
Procedure, shortened: as §1

[8] = compound: CCCc1cc(C)[nH]c(=O)c1CNC(=O)c1cc(-c2ccnc(N3CCN(C)CC3)c2)cc2c1cnn2C(C)C
Procedure, shortened: as §1

givinostat = compound: CCN(CC)Cc1ccc2cc(COC(=O)Nc3ccc(C(=O)NO)cc3)ccc2c1 [givinostat]
Procedure, shortened: as §1

[9] = compound: CCn1c(C(=O)N(C2CC2)C2CC2)cc2c3c(ncn3C)c(Nc3cc(C)n(C)n3)nc21
Procedure, shortened: as §1

[10] = compound: CCn1cc(-c2ccnc3[nH]c(-c4cccc(CN(C)C)c4)cc23)c(-c2ccc(NC(=O)N(C)C)cc2)n1
Procedure, shortened: as §1

[11] = compound: CN1CCC(CNc2ccc3ncc(-c4cccc(OC(F)(F)F)c4)n3n2)CC1
Procedure, shortened: as §1

Nexturastat A = compound: CCCCN(Cc1ccc(C(=O)NO)cc1)C(=O)Nc1ccccc1 [Nexturastat A]
Procedure, shortened: as §1

epoxomicin = compound: CC[C@H](C)[C@@H](C(=O)N[C@@H]([C@@H](C)O)C(=O)N[C@@H](CC(C)C)C(=O)[C@]1(CO1)C)NC(=O)[C@H]([C@@H](C)CC)N(C)C(=O)C [epoxomicin]
Procedure, shortened: as §1

[12] = compound: CC1=C(C=C(C=C1)NC(=O)C2=CC(=CC=C2)N(C)C)NC(=O)C3=CC=C(C=C3)O
Procedure, shortened: as §1

[13] = compound: CC[C@H](C)N1C=C(C2=C(C=C(C=C21)C3=CN=C(C=C3)N4CCNCC4)C(=O)NCC5=C(C=C(NC5=O)C)C)C
Procedure, shortened: as §1

Chain of UniProt Q16881 (Q16881 whole entry, looked up): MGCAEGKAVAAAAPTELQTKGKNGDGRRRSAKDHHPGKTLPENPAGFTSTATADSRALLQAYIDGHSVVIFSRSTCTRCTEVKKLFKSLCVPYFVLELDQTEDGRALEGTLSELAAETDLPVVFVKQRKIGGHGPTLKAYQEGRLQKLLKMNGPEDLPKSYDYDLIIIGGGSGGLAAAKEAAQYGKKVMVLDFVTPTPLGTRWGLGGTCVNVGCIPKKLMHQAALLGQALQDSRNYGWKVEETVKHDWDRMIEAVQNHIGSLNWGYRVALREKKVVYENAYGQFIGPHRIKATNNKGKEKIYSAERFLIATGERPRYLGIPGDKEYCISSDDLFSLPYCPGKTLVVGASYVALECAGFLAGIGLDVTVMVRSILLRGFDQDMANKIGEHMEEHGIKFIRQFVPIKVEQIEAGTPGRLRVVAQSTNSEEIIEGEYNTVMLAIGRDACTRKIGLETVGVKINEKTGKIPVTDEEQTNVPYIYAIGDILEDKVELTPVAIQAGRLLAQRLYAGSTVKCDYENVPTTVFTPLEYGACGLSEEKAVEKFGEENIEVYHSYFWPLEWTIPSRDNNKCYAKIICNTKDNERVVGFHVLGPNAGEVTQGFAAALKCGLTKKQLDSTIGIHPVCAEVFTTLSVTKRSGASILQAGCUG
Chain of UniProt Q8NE00 (Q8NE00 whole entry, looked up): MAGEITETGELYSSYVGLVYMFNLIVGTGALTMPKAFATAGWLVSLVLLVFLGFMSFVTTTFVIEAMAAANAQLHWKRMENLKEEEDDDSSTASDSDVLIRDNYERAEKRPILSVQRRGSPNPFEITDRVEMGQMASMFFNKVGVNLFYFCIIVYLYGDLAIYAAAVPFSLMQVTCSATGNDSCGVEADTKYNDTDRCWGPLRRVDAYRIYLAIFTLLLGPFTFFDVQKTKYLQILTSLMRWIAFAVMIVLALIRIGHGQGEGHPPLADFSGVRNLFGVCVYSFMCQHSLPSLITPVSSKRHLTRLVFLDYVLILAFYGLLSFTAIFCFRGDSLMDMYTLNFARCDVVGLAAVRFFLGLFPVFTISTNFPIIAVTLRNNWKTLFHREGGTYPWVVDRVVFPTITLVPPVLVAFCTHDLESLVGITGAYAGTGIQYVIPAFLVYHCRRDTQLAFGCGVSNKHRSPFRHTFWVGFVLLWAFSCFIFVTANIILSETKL
Chain of UniProt Q8IWA0 (Q8IWA0 whole entry, looked up): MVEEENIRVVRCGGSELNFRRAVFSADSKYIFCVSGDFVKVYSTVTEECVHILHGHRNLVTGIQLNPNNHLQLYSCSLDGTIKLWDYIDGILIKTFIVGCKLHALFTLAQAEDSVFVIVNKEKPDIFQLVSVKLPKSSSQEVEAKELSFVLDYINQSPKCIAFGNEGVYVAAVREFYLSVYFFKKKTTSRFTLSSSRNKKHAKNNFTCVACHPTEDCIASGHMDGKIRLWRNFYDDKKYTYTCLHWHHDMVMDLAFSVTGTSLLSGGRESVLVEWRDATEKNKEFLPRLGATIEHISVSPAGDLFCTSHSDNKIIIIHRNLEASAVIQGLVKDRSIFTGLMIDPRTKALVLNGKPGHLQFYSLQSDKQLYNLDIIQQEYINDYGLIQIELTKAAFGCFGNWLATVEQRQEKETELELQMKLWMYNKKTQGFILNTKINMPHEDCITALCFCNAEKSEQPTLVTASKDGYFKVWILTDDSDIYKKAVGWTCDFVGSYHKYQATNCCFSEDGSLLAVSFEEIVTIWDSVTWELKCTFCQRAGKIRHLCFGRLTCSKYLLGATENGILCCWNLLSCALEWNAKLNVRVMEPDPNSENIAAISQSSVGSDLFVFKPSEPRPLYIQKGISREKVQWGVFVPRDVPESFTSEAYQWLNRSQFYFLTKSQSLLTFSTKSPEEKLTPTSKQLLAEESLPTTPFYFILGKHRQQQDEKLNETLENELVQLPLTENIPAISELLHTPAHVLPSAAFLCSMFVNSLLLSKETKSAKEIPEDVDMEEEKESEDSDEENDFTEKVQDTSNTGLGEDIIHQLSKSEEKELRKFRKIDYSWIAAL
Chain of UniProt Q5U3C3 (Q5U3C3 whole entry, looked up): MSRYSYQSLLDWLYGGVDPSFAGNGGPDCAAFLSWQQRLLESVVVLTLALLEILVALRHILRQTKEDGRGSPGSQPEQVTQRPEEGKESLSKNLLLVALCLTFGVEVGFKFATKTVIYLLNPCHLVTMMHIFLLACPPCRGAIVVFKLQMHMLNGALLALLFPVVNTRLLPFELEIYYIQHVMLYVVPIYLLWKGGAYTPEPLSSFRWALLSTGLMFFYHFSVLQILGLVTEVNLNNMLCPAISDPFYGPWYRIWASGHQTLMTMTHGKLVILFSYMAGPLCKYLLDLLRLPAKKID
Chain of UniProt Q96ET8 (Q96ET8 whole entry, looked up): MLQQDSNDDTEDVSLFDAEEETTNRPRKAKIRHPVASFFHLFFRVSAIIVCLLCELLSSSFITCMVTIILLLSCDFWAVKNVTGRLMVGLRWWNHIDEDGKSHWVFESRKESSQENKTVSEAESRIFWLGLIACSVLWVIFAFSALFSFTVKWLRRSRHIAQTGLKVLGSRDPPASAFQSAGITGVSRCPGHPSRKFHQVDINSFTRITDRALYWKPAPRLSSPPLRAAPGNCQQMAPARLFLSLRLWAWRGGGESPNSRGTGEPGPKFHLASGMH
Chain of UniProt P61960 (P61960 whole entry, looked up): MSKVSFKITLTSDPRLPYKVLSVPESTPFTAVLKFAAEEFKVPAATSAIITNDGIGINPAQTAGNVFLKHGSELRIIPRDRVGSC
Chain of UniProt Q5VZI3 (Q5VZI3 whole entry, looked up): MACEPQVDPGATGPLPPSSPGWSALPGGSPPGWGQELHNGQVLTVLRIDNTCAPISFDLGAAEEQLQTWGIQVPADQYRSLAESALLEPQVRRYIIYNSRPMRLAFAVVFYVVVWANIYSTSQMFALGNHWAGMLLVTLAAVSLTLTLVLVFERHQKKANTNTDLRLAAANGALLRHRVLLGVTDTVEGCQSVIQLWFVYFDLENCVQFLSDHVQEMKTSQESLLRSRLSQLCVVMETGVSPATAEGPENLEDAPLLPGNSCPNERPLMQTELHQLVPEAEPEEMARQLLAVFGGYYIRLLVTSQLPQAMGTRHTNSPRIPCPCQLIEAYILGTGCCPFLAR
Chain of UniProt Q9C035 (Q9C035 whole entry, looked up): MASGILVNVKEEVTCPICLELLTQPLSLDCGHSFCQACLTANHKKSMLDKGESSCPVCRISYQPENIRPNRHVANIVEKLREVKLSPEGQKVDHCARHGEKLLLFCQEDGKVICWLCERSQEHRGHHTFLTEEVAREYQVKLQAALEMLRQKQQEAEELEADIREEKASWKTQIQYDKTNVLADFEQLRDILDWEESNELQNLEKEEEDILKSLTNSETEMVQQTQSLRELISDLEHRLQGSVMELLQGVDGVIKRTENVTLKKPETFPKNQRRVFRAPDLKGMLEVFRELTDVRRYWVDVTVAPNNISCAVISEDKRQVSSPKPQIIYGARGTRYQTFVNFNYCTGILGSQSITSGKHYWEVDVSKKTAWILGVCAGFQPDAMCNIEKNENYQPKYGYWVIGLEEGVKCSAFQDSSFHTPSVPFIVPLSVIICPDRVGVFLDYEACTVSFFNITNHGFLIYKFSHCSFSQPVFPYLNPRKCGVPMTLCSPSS
Chain of UniProt O60784 (O60784 whole entry, looked up): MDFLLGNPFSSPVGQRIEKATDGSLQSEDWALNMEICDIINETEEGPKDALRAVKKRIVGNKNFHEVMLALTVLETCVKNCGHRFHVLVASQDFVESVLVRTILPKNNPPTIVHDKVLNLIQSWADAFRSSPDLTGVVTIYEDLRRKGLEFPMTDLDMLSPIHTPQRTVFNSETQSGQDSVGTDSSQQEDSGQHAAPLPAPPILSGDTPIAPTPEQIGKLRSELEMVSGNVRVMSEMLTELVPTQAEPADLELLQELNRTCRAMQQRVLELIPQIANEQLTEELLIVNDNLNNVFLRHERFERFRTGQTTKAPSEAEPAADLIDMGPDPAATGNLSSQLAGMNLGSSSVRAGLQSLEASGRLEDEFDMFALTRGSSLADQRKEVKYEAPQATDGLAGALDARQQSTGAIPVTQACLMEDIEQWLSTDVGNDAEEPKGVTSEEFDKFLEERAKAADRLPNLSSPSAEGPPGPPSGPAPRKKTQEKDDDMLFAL
Chain of UniProt P18887 (P18887 whole entry, looked up): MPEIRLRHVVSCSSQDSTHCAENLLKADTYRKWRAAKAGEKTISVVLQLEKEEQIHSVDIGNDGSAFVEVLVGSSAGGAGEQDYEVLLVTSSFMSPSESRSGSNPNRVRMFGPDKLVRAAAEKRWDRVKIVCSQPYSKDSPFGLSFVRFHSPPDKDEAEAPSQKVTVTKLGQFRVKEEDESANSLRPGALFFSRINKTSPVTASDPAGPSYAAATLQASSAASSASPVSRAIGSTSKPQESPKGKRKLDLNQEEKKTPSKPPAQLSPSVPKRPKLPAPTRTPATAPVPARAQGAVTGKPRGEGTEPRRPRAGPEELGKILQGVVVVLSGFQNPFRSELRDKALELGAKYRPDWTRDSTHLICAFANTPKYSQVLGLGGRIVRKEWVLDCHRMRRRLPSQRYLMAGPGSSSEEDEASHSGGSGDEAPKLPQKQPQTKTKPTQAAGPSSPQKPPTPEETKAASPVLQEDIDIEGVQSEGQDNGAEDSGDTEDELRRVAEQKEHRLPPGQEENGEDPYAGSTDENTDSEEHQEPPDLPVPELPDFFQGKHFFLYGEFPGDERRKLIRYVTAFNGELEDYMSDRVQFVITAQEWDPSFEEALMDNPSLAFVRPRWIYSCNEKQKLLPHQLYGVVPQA
Chain of UniProt Q629K1 (Q629K1 whole entry, looked up): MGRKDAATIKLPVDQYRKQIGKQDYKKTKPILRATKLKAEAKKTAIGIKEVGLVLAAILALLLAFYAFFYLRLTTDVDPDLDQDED

Target | log2 fold change [1] | log2 fold change [2] | log2 fold change [3] | log2 fold change (vemurafenib) | log2 fold change [4] | log2 fold change (barasertib) | log2 fold change [5] | log2 fold change (volasertib) | log2 fold change [6] | log2 fold change (rosiglitazone) | log2 fold change [7] | log2 fold change [8] | log2 fold change (givinostat) | log2 fold change [9] | log2 fold change [10] | log2 fold change [11] | log2 fold change (Nexturastat A) | log2 fold change (epoxomicin) | log2 fold change [12] | log2 fold change [13]
TUBA4A (UniProt C9JJQ8) | -0.019 | 0.022 | 0.138 | 0.053 | -0.065 | 0.136 | -0.115 | 0.099 | 0.09 | -0.078 | 0.114 | – | – | – | – | – | – | – | – | –
TVP23C (UniProt Q96ET8) | – | 0.024 | – | -0.022 | -0.178 | – | 0.097 | 0.068 | -0.025 | – | 0 | -0.118 | 0.043 | 0.039 | -0.019 | -0.033 | – | – | – | –
UTP20 (UniProt O75691) | – | 0.037 | – | – | -0.086 | – | – | 0.093 | – | – | – | – | 0.463 | 0.105 | – | – | 0.755 (active) | -0.355 | – | –
XAB2 (UniProt Q9HCS7) | – | – | -0.034 | – | – | – | – | – | – | – | 0.026 | 0.168 | – | – | – | – | 0.469 | 0.019 | -0.027 | –
WDR75 (UniProt Q8IWA0) | – | 0.043 | -0.053 | -0.126 | -0.069 | 0.025 | – | -0.153 | -0.073 | -0.061 | 0.166 | 0.107 | – | – | – | – | 0.395 | -0.156 | 0.007 | -0.041
XRCC1 (UniProt P18887) | 0.049 | – | -0.222 | – | – | – | – | – | – | – | -0.192 | – | 0.01 | -0.09 | 0.006 | -0.239 | 0.429 | -0.1 | 0.063 | –
WARS1 (UniProt G3V5U1) | -0.795 | – | -0.638 | – | – | -0.007 | -0.03 | – | – | 0.554 | – | -0.118 | – | – | – | – | 0.136 | -0.237 | – | –
WARS1 (UniProt G3V3P2) | -0.055 | – | – | – | – | -0.255 | – | – | – | 1.27 | – | – | – | – | – | – | – | – | – | –
XIAP (UniProt P98170) | -0.047 | -0.045 | – | 0.035 | 0 | 0 | -0.135 | -0.457 (active) | 0.071 | 0.043 | -0.101 | -0.049 | 0.019 | -0.029 | 0 | -0.131 | -0.045 | 0 | – | 0.094
TRIM5 (UniProt Q9C035) | -0.063 | – | – | -0.044 | – | – | – | – | -0.005 | – | 0.25 | – | 0.119 | 0.017 | – | – | 0.033 | 0 | -0.197 | –
TXNRD1 isoform 7 (UniProt Q16881) | -0.567 | -0.037 | – | -0.123 | 0.049 | 0.041 | 0.054 | -0.106 | -0.074 | 0.024 | 0.101 | – | 0.403 | -0.001 | -0.501 | -0.028 | 0.221 | 0.155 | – | –
VWA3B isoform 6 (UniProt Q502W6) | – | 0.072 | 0 | -0.1 | 0.008 | 0.057 | -0.038 | -0.631 (active) | -0.007 | 0.076 | -0.023 | -0.169 | 0.011 | -0.037 | -0.125 | -0.234 | -0.292 | -0.262 | 0.104 | -0.203
TMEM104 (UniProt Q8NE00) | – | -0.015 | -0.039 | – | -0.173 | – | -0.019 | 0.043 | – | – | 0.12 | -0.126 | -0.012 | -0.027 | 0.204 | 0.018 | -0.046 | -0.19 | 0.058 | -0.033
TOM1 (UniProt O60784) | 0.058 | – | -0.022 | – | – | -0.039 | – | – | – | 0.019 | – | -0.015 | -0.09 | 0.035 | -0.072 | -0.664 (active) | 0.504 (active) | 0.094 | – | –
VDAC1 (UniProt C9JI87) | -0.03 | -0.034 | – | – | -0.134 | 0.071 | 0.097 | 0.08 | – | – | 0.21 | -0.053 | -0.052 | 0 | – | – | -0.093 | -0.007 | -0.003 | -0.334
UFM1 isoform 2 (UniProt P61960) | 0.004 | -0.01 | – | -0.13 | 0.001 | 0.053 | 0.116 | 0.012 | 0.114 | -0.03 | 0.004 | 0.127 | -0.146 | 0.034 | -0.001 | -0.005 | -0.36 (active) | 0.029 | – | 0.069
TMEM164 (UniProt Q5U3C3) | 0.288 | 0.05 | -0.047 | -0.083 | 0.078 | -0.095 | -0.01 | -0.145 | 0.07 | 0.135 | -0.001 | -0.305 | -0.038 | 0.045 | -0.053 | -0.021 | -0.142 | 0.082 | – | -0.01
TRIM23 (UniProt P36406) | -0.025 | – | 0.036 | -0.022 | – | 0.021 | 0.013 | – | 0.025 | -0.231 | -0.116 | 0.055 | 0.027 | -0.059 | -0.089 | -0.228 | – | – | -0.008 | 0.049
TRIQK (UniProt Q629K1) | -0.022 | – | -0.173 | – | – | -0.041 | – | – | – | 0.039 | -0.04 | 0.014 | – | – | – | – | -0.028 | -0.02 | -0.007 | –
TMEM268 isoform 3 (UniProt Q5VZI3) | 0.056 | -0.178 | – | – | 0.083 | -0.461 | -0.088 | -0.005 | – | 0.098 | 0.025 | 0.18 | 0.11 | 0.093 | 0.013 | -0.123 | 0.124 | 0.536 (active) | 0.024 | 0.112
TMEM106B (UniProt Q9NUM4) | -0.029 | 0.161 | 0.019 | -0.163 | -0.081 | -0.039 | 0.025 | -0.032 | -0.05 | 0.022 | 0.012 | -0.023 | 0.052 | -0.026 | -0.007 | -0.13 | -0.11 | -0.11 | – | -0.05
TTC26 | – | – | – | -0.598 (active) | – | -0.139 | – | – | -0.088 | 0.068 | – | – | – | – | – | – | – | – | 0.116 | –
WARS1 (UniProt G3V339) | – | – | – | – | – | – | – | – | – | – | – | – | – | – | – | – | 0.188 | -0.238 | – | –
